21 molecules from PubChem BioAssay (NCI) can be followed below.

This is part of a sample that, as a whole, favours compounds with a hit. Of some 79,000 tested, about 15% had one in any assay. A number with no mark means an inactive call. Activity calls are given as the source filed them. Rule as the data show it: active = growth inhibition above about 70%; inactive = the rest.

A short description of assay [1]: NCI Yeast Anticancer Drug Screen. Data for the rad50 strain (AID 155).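 Also: 0% = growth of vehicle-only cultures of the same strain.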 The following applies: S. cerevisiae rad50 strain growth inhibition; at 50.0 µM; hits give high values. In a few lines: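 Inhibition values express reduced yeast growth in compound-treated cultures relative to vehicle-treated controls.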
Assay [2] can be described thus: NCI Yeast Anticancer Drug Screen. Data for the mec2-1 strain (AID 157). Conditions: S. cerevisiae mec2-1 strain, at 50.0 µM, hits give high values. Summed up: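 Vehicle-treated cultures served as reference for growth inhibition of compound-exposed mec2-1 yeast.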
The nature of assay [3]: NCI Yeast Anticancer Drug Screen. Data for the sgs1 mgt1 strain (AID 161).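 Also: 0% = growth of cultures given vehicle only.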 Conditions: S. cerevisiae sgs1 mgt1 strain, at 50.0 µM, hits give high values. In a few lines: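 Read-out: growth inhibition vs vehicle controls. Cells: mutant yeast strain deficient in DNA damage repair.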
Assay [4] in a line: NCI Yeast Anticancer Drug Screen. Data for the cln2 rad14 strain (AID 165).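 Also: 0% = growth equal to vehicle treated cultures.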 Conditions: S. cerevisiae cln2 rad14 strain, at 50.0 µM, hits give high values. In a few lines: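 Each compound was tested on cln2 rad14 yeast. Inhibition of growth was calculated against vehicle-exposed controls.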
Assay [5] is described as follows: NCI Yeast Anticancer Drug Screen. Data for the bub3 strain (AID 167). Conditions: S. cerevisiae bub3 mutant strain, at 50.0 µM, hits give high values. Summed up: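 Steps: expose the mutant yeast strain to compound; grow alongside vehicle-treated cultures; measure growth; express inhibition against the vehicle cultures.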
Assay [6] in a line: NCI Yeast Anticancer Drug Screen. Data for the mlh1 rad18 strain (AID 175). The following applies: S. cerevisiae mlh1 rad18 strain growth inhibition; at 50.0 µM; hits give high values. Summed up: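 Vehicle-treated cultures served as the reference for growth inhibition in a yeast strain carrying DNA damage repair alterations exposed to each compound.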

Consider `NC(=O)c1c[se]c(C2OC(CO)C(O)C2O)n1` (stereo unspecified), for which the growth inhibition in assay [1] is -13.1%; in assay [2], -8.75%; in assay [3], -9.75%; in assay [4], -3.25%; in assay [5], -14.8%; in assay [6], -9.95%.
For `CC(=O)[CH-]C(C)=O.F[P-](F)(F)(F)(F)F.[Co+3].[NH-]CC[NH-].[NH-]CC[NH-]`, the growth inhibition in assay [1] was -1.2%; in assay [2], -15.4%; in assay [3], -12.2%; in assay [4], -29.9%; in assay [5], -4.35%; in assay [6], -5.35%.
Consider `CC1CCCCN1CCCN=C(N)N[N+](=O)[O-]` (stereo unspecified), for which the growth inhibition in assay [1] was 9.2%; in assay [2], -3.35%; in assay [3], 19.2%; in assay [4] it was 18.1%; in assay [5], 18.1%; in assay [6], -0.8%.
Regarding `c1cc2[se][se]c3c4cccc5[se][se]c(c(c1)c23)c54`, the growth inhibition is 1.05% in assay [1]; -8.7% in assay [2]; -26.8% in assay [3]; -3.95% in assay [4]; -1.8% in assay [5]; -31.1% in assay [6].
In the case of `CC(C)(C)NP(=O)(NC(C)(C)C)NC(C)(C)C`, the growth inhibition in assay [1] is 5.65%; in assay [2], -9.6%; in assay [3], -17.2%; in assay [4], 4.85%; in assay [5], -8.5%; in assay [6], 8.2%.
Take `CCOc1ccc2ccccc2c1OP(=O)(OCC)OCC`: the growth inhibition in assay [1] is 23.9%; in assay [2], 22%; in assay [3], 38.9%; in assay [4], 29.6%; in assay [5] it was 40.4%; in assay [6], 25.6%.
Take `COc1ccc2c(=O)c3ccccc3oc2c1CN(CCCl)CCCl`: the growth inhibition is 19.9% in assay [1]; 16.4% in assay [2]; -5.2% in assay [3]; 13.2% in assay [4]; -3.1% in assay [5]; -8.25% in assay [6].
As to `O=C1N=NC(Cl)c2ccccc21` (stereo unspecified), the growth inhibition is -20.6% in assay [1]; -13.5% in assay [2]; -19.1% in assay [3]; 2.65% in assay [4]; -17.9% in assay [5]; -10.8% in assay [6].
With `COc1ccc2nc3c4ccccc4scc-3c2c1`, the growth inhibition in assay [1] is 99.4% (active); in assay [2], 99.5% (active); in assay [3], 99.5% (active); in assay [4], 99.2% (active); in assay [5], 99.2% (active); in assay [6], 99.3% (active).
`O=P(O)(O)SP(=O)(O)O.[Zn+2]`: the growth inhibition in assay [1] was -20.9%; in assay [2], 9.55%; in assay [3] it was -15.8%; in assay [4], -8.7%; in assay [5] it was -12.6%; in assay [6] it was -1.35%.
`COC(=O)C1=C(O)C(C(=O)OC)C2/C(=[N+](/[O-])O)c3c(cc([N+](=O)[O-])cc3[N+](=O)[O-])C1C2[N+](=O)[O-]` (stereo unspecified): the growth inhibition in assay [1] is 75.8% (active); in assay [2], 81% (active); in assay [3], 87.8% (active); in assay [4] it was 66.3%; in assay [5], 67.8%; in assay [6] it was 90.7% (active).
Consider `O=C1NC(=O)C2(c3ccccc3)CCN1C2=O` (stereo unspecified), for which the growth inhibition in assay [1] was 1.35%; in assay [2], 4.6%; in assay [3] it was 1.8%; in assay [4] it was -7%; in assay [5], -12.2%; in assay [6], 10%.
`COc1ccc(C(C)CNCc2ccccc2)cc1` (stereo unspecified): the growth inhibition is 0.3% in assay [1]; -1.35% in assay [2]; 21.1% in assay [3]; -10.8% in assay [4]; -1.7% in assay [5]; -1.45% in assay [6].
In the case of `CC1(C)CCC[N+]1(C)CCC(C(N)=O)(c1ccccc1)c1ccccc1` (stereo unspecified), the growth inhibition was 12.7% in assay [1]; 5.3% in assay [2]; 6.6% in assay [3]; 4.45% in assay [4]; 8.8% in assay [5]; 3.35% in assay [6].
Take `CCC[CH2][Sn]([Br])([c]1ccccc1)[c]1ccccc1`: the growth inhibition is 99% (active) in assay [1]; 99% (active) in assay [2]; 99.4% (active) in assay [3]; 99.1% (active) in assay [4]; 99% (active) in assay [5]; 98.9% (active) in assay [6].
Consider `O=S(=O)(N=S(CCCl)CCCl)c1ccccc1`, for which the growth inhibition in assay [1] is 8.3%; in assay [2], 11.3%; in assay [3], 24.3%; in assay [4], -7.95%; in assay [5], 21.4%; in assay [6], 21.4%.
In the case of `C=C[Se](=C(C#N)C#N)c1ccccc1` (stereo unspecified), the growth inhibition in assay [1] was -3.35%; in assay [2], 28%; in assay [3] it was 5.75%; in assay [4], 4.35%; in assay [5], -16.4%; in assay [6] it was 0.7%.
For `CC(=O)[O][Hg][c]1cc[c]([Hg])s1`, the growth inhibition in assay [1] was 99.5% (active); in assay [2], 99.3% (active); in assay [3], 99.5% (active); in assay [4] it was 99.3% (active); in assay [5], 99% (active); in assay [6], 99.2% (active).
With `COC(=O)C[N+]1(C)C2CCC1CC(O)C2` (stereo unspecified), the growth inhibition in assay [1] is 1.5%; in assay [2], 2.75%; in assay [3], 0.55%; in assay [4], -23.3%; in assay [5], -17.1%; in assay [6] it was 9.95%.
In the case of `C/C=C(/C)C(=O)O[C@H]1CCN2CC=C(COC(=O)[C@@](O)([C@H](C)OC)C(C)(C)O)[C@H]12`, the growth inhibition in assay [1] is -17%; in assay [2], -15.8%; in assay [3], 3.65%; in assay [4], 11.6%; in assay [5], 7.55%; in assay [6], -44.2%.
Regarding `c1ccc([Se+](c2ccccc2)c2ccccc2)cc1`, the growth inhibition is 16.8% in assay [1]; -46.5% in assay [2]; 1.75% in assay [3]; -10.1% in assay [4]; -1.55% in assay [5]; 17.9% in assay [6].
